Compounds with a hit are over-represented: about 19% of the library has one in this group of screens.
Pf growth 96h: inhibits malaria parasite growth, 96 h; P. falciparum luciferase reporter growth, 96 h; 6.9% of 320,000 active; Potency, µM (series often up to 28.7 µM), inactives show at the top dose activity change, negative = inhibition, usual class: inhibitors; also: potency is read from the fitted curve at half-maximal effect; % is scaled to controls: 0 for no effect and ±100 for the full control effect
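P. falciparum expressing integrated firefly luciferase, in erythrocytes at 2% hematocrit, 0.05% parasitemia, incubated with compounds 96 h at 37 C, 5% CO2. Growth inhibition read as loss of luminescence; two-generation exposure targets delayed-death apicoplast inhibitors.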
Shiga toxin inh: Shiga toxin inhibition; Vero cells, Shiga toxin protein synthesis inhibition reporter; inhibition, % at 38.7 µM; 9.2% of 290,000 active; in the data active = inhibition mostly above about 28%, no sharp cut-off; inactive = mostly below about 43%; also: 0% is about no effect
LASV entry inh: inhibitors of Lassa virus binding or cell entry; 1.2% of 300,000 active; Potency, µM (doses to about 37.9 µM), inactives show at the highest dose activity change, negative = inhibition, actives largely listed as inhibitors; AID 540256; Lassa virus pseudotype entry inhibition, cell reporter; calls by dose curve; tested in HEK293 cells; also: potency is read from the fitted curve at half-maximal effect; % is scaled to controls: 0 for no effect and ±100 for the full control effect; nearly all actives have a fitted effect of over 50% in size
Pf growth 48h: P. falciparum growth inhibition at 48 hours (one generation). P. falciparum luciferase growth in erythrocytes, 48 h. Potency, µM (doses to about 28.7 µM), for the others: at the top dose activity change, negative = inhibition, usual class: inhibitors. 5.9% of 310,000 active; also: potency is read from the fitted curve at half-maximal effect; % is scaled to controls: 0 for no effect and ±100 for the full control effect
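Here the parasites carry a stable luciferase gene and grow inside erythrocytes in Albumax-based RPMI medium with compound for one erythrocytic cycle. Activity is scored as loss of luminescent signal.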
CHX counter: counter-screen hit for Shiga toxin inhibitors, cycloheximide; max response, %; cell reporter, cycloheximide protein synthesis inhibition counterscreen; AID 2314; 12% of 300,000 active; in the data active = max response mostly above about 13%, no sharp cut-off; inactive = mostly below about 14%; also: read at 38.3 µM for the half of the compounds with a filed dose; 0% is about no effect
MARV entry inh: blocks Marburg virus binding to or entry into cells. Marburg virus pseudotyped entry inhibition, cell reporter. Potency, µM (doses to about 37.8 µM), for inactives: at the highest dose activity change, negative = inhibition, actives largely listed as inhibitors. 1.8% of 300,000 active; calls by dose curve; tested in HEK293 cells; also: potency is read from the fitted curve at half-maximal effect; % is scaled to controls: 0 for no effect and ±100 for the full control effect
* marks the source's active call; other numbers are inactive results; i = inactive; ? = inconclusive; . = no result given; [ ] = remark or other dose. Unless noted, calls follow the shape of the dose curve; as a rule, active = well fitted inhibition curve with a large enough effect; inconclusive = small, poorly fitted or top-dose-only effect, or another doubt; inactive = no such curve, though single readings can be large or run the other way.

SMILES	Pf growth 96h	Shiga toxin inh	LASV entry inh	Pf growth 48h	CHX counter	MARV entry inh
Cc1nnc2n(C3CCCCC3)c(=O)c3c4c(sc3n12)CCC4	3.3µM*	-20	.	-2%	-2	.
Nc1c([N+](=O)[O-])cc(F)c(N2CCNCC2)c1Br	16%	2	-1%	42%	7	?
COc1cc(C(=O)N/N=C(\C)c2ccc3c(c2)OCO3)cc(OC)c1OC	5%	-23	?	7%	4	?
COc1ccc(CN2C(=O)C(Cc3ccccc3)Nc3ncnc(N4CCN(c5ccccc5)CC4)c32)cc1 (centres undefined)	6.6µM*	.	.	2.6µM*	.	.
COc1ccc(OC)c(C2/C(=C(\O)c3ccc4c(c3)OCCO4)C(=O)C(=O)N2CCCN(C)C)c1 (centres undefined)	.	.	.	.	.	2%
O=C(CCCc1ccccc1)NCCS(=O)(=O)N1CCN(c2ccc(F)cc2)CC1	-21%	.	-9%	?	.	25%
Cc1ccc(S(=O)(=O)N2CCC(C(=O)Nc3cc(C(F)(F)F)ccc3N3CCOCC3)CC2)cc1C	9.3µM*	.	-1%	?	.	?
N#CCC(=O)Nc1ccc(C(=O)OCC(=O)N(C2CCCCC2)C2CCCCC2)cc1	?	-5	?	12µM*	6	-20%[46.1 µM]
O=c1[nH]c(C2CCN(S(=O)(=O)c3cccc(Cl)c3)CC2)nc2c1nnn2Cc1ccccc1	21%	10	?	?	-7	-29%[46.1 µM]
CC(=O)c1cccc(NC(=O)NCc2ccco2)c1	.	11	-1%	35%	12	12%
COCC(=O)N1CCC(n2nccc2NC(=O)CCOc2ccccc2)CC1	12µM*	36*	.	-2%	24*	.
O=C(N/N=C/c1ccccc1Cl)c1cccc(F)c1	74%	97*	?	123%	78*	?
COc1ccc2cnn(-c3ccc(C)cc3)c(=O)c2c1OC	40%	153*	2%	.	102*	0%
CSc1nc(Oc2ccc(F)cc2)c2ccccc2n1	?	-2	-10%	-18%	-1	0%
CCOC(=O)c1ccc(N/C=C2/CCCC(C)C2=O)cc1 (centres undefined)	-30%	52*	4%	.	57*	?
CN1CCN(c2ccccc2NC(=O)c2cc3ccccc3o2)CC1	4.7µM*	-8	2%	?	14	?
CCOC(=O)c1oc2ccc(CNC3CCCCC3)c(Cl)c2c1C	-22%	-3	?	?	-1	7.3µM*
O=C(NCCc1cccc(C(F)(F)F)c1)C1CCC(=O)N(CCc2cccc(F)c2)C1 (centres undefined)	25%	-10	.	2%	-3	.
O=C(CN1C(=O)NC(c2ccccc2)(c2ccccc2)C1=O)N1CCN(c2ccc(F)cc2)CC1	?	.	.	12µM*	.	.
CC(=O)c1c(C)oc2ccc(N(C(=O)c3ccncc3)S(=O)(=O)c3ccc(C)cc3C)cc12	.	.	5%[46.1 µM]	.	.	?
CCNC(=S)N1CCN(c2nc(CC)nc3sc4c(c23)CCCC4)CC1	46%	-5	?	?	-2	?
Cc1ccc(NC(=O)N2CCCC(c3nc(-c4ccc(F)cc4)no3)C2)cc1 (centres undefined)	66%	60*	.	21%	15	.
Cc1ccc(-c2noc(CCCC(=O)N3CCOCC3)n2)cc1	26%	42	2%	12%	2	-25%
CCOC(=O)N1CCC2(CC1)C(C#N)=C(N)OC1=C2C(=O)CCC1	-27%	-6	0%	3%	-3	14%[46.1 µM]
CC1CCC/C(=C\Nc2ccc(C(=O)O)cc2)C1=O (centres undefined)	?	55*	?	i	37*	?
SMILES	Pf growth 96h	Shiga toxin inh	LASV entry inh	Pf growth 48h	CHX counter	MARV entry inh
CC1(C)CC(=O)C2=C(C1)OC1=C(C(=O)CC(C)(C)C1)C2c1ccc(O)c([N+](=O)[O-])c1	?	-16	.	?	-2	.
CCOC(=O)c1ccc(NC(=S)Nc2ccc(C)cc2)cc1	-1%	29	?	4%	12	?
Cc1cccc(CN2C(=O)c3ccccc3S(=O)(=O)c3ccc(C(=O)NCCCN4CCCC4)cc32)c1	?	-5	.	10µM*	-1	.
Cc1nn2c(=O)cc(COC(=O)COc3ccccc3C)nc2s1	.	.	9%[46.1 µM]	.	.	.
COc1ccc(S(=O)(=O)N2CCC(C(=O)NCCc3ccccc3)CC2)cc1	-22%	-5	.	-11%	-2	.
CN(Cc1ccccc1)c1nc2nonc2nc1N1CCCC(CN2CCCC2=O)C1 (centres undefined)	?	12	.	?	-1	.
CN(Cc1nc(-c2ccccc2)no1)C1CCOCC1	162%	59	.	136%	46*	.
CC(=O)N(/C=C1\SC(=S)N(c2ccccc2)C1=O)c1ccccc1	4%	40	.	14%	9	.
COc1ccc(S(=O)(=O)NCc2ccc(C(=O)NCCCN3CC(C)CC(C)C3)cc2)cc1 (centres undefined)	?	1	.	-12%	1	.
Cc1ccc(OCc2cc(C(=O)NCc3cc(F)ccc3C)no2)cn1	37%	28*	.	-23%	22*	.
Cc1cc(C)c(S(=O)(=O)N(C2=NCCS2)S(=O)(=O)c2c(C)cc(C)cc2C)c(C)c1	?	3	?	15µM*	-2	-19%
O=C(Nc1ccc(Cl)c(-c2nc3cc(Cl)ccc3o2)c1)c1cc2ccccc2o1	.	.	1%[46.1 µM]	.	.	.
CC(C)(C)c1ccc(/C=C/C(=O)Nc2cccnc2)cc1	5%	70*	?	13%[0.00184 µM]	29*	?
COc1cc(OC)cc(C(=O)N2CCC(C(=O)Nc3ccc4c(c3)OCCO4)CC2)c1	6%	-6	?	0%	-2	4%
COCc1c(C(=O)OCc2nc(N)nc(Nc3ccccc3C)n2)oc2ccccc12	?	21	?	?	1	23µM*
CC[C@@]12C(=O)N(c3cccc(Cl)c3)C(=O)N1[C@H](c1cccc(C)c1)[C@@H]1C(=O)N(Cc3ccccc3)C(=O)[C@@H]12	5.2µM*	.	.	4.7µM*	.	.
O=C1C(c2ccccc2)=C(N2CC2)c2ccccc21	3.7µM*	41	4%	5.9µM*	16	12%[46.1 µM]
CCC1COCCS(=O)(=O)N1Cc1cccc(Cl)c1 (centres undefined)	2%	-2	.	8%	1	.
O=C(COc1ccc2ccccc2c1)N1c2ccccc2Sc2ccccc21	13µM*	4	?	?	7	?
O=C(c1noc2c1CCCC2)N1CCN(c2ccccc2)CC1	96%	83	?	10%	21*	11%
O=C(NC1=NC2CCCCC2N1)c1ccccc1 (centres undefined)	.	97*	?	192%	34*	?
COc1cccc(CN2CCN(Cc3ccco3)CC2)c1	-10%	16	.	26%	11	.
Cc1nc(/N=C\N(C)C)sc1C(=O)Nc1ccccc1	9%	51*	6%	74%	31	?
Nc1ccc2c3c(cccc13)-c1ccccc1-2	.	.	23%[46.1 µM]	.	.	?
Cc1ccc(NC(=O)CO/N=C/c2ccccc2C)c(C)c1	2.3µM*	9	-7%[46.1 µM]	?	2	?

High-throughput results deposited in PubChem BioAssay by National Center for Advancing Translational Sciences (NCATS).
